# Key:
# Experiment in all cases: PBM binding z-score (relative to random genomic background probes); higher = stronger binding; sequences stand for … in GC…GCGATTGACAGCGTAGAATGAAGG
# [1] = test system: FXR:RXRa (NR concentration 270 nM, RXRa partner concentration 90 nM)
# How it was run: (§1)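 Each nuclear receptor dimer, without ligand, was incubated for 1 h on custom Agilent 4×180K protein-binding microarrays. Binding was detected with antibodies against each partner (one per run), and scanned fluorescence was regression-normalized. The binding z-scores are referenced to random human genomic background probes.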
# [2] = test system: LXRa:RXRa (NR concentration 270 nM, RXRa partner concentration 90 nM)
# How it was run: as §1
# [3] = test system: LXRa homodimer (NR concentration 270 nM)
# How it was run: as §1
# [4] = test system: LXRb:RXRa (NR concentration 270 nM, RXRa partner concentration 90 nM)
# How it was run: as §1
# [5] = test system: LXRb homodimer (NR concentration 270 nM)
# How it was run: as §1
# [6] = test system: PPARa:RXRa (NR concentration 270 nM, RXRa partner concentration 90 nM)
# How it was run: as §1
# [7] = test system: PPARg:RXRa (NR concentration 180 nM, RXRa partner concentration 90 nM)
# How it was run: as §1
# [8] = test system: PPARg:RXRa 270nM:90nM, anti-RXR (NR concentration 270 nM, RXRa partner concentration 90 nM)
# How it was run: as §1
# [9] = test system: PPARg:RXRa 30nM:10nM, anti-RXR (NR concentration 30 nM, RXRa partner concentration 10 nM)
# How it was run: as §1
# [10] = test system: PPARg:RXRa 90nM:30nM, anti-RXR (NR concentration 90 nM, RXRa partner concentration 30 nM)
# How it was run: as §1
Sequence,PBM binding z-score [1],PBM binding z-score [2],PBM binding z-score [3],PBM binding z-score [4],PBM binding z-score [5],PBM binding z-score [6],PBM binding z-score [7],PBM binding z-score [8],PBM binding z-score [9],PBM binding z-score [10]
AGTCAAAGTTCATCTAGGTAACGAAAGATATGCT,6.43,5.78,4.68,3.86,1.83,5.26,7.04,6.66,3.55,5.72
CGAATTAGGTCACCAGGACAGTGAAGAGGTTGGA,4.43,2.73,0.379,2.04,-0.0787,5.25,8.25,6.75,4.82,6.53
CGAACTAGGTCAAAGAACAGTGAAAGGCGACGTA,3.3,1.96,-0.252,1.43,-0.259,4.66,8.35,7.08,5.63,7.35
TAGCCTAGGCCATGGGCCAGTATACCACGCGAAC,-0.747,-0.914,-0.864,-1.07,-1.23,-0.56,0.326,-0.0896,-0.9,-0.67
AATACAGGGTCCTCGTAGGCCAGAGTACGCACAG,-0.0498,-0.32,-0.268,-0.362,-0.321,0.0293,0.721,-0.0515,-0.317,-0.0938
ATATGTAGGTTAGCGTCATTCAGAAAGTAGGGAA,0.121,0.529,-0.273,0.174,0.215,2.81,4.14,3.23,1.36,2.32
CGTACTAGGTCAAAGGACAGTGAAAGGCGACGTA,3.86,2.77,0.17,1.89,-0.0877,4.83,9.74,7.95,8.11,9.06
ATACCAAGGTGATCGTGAGTTCGTTGATACTAAC,0.706,0.653,0.426,0.294,-0.366,0.602,0.328,-0.00894,0.101,-0.0417
CGAACTAGATCACCAGGACAGTGAAGAGGTTGGA,-0.196,-0.468,-0.072,-0.702,-0.495,-0.082,0.66,-0.0755,-0.0214,-0.286
ATCGAAAAGTCGAAGGTGAGTATACCCACCCGAA,0.0437,-0.18,-0.293,-0.264,-0.243,0.35,0.704,0.332,0.126,0.251
AGTCAAAATTCACTAGGTAACGTAAGATTCAGCT,0.492,0.568,0.177,0.0874,0.267,0.989,0.791,0.81,0.61,1.03
ATATGTAGGTTAGGGTCCTTCAGAAAGTAGGGAA,0.884,0.754,0.168,1.21,0.702,3.14,4.35,3.79,1.56,2.95
CGAACTAGGTCAAAGTACAGTGAAAGGCGACGTA,4.69,3.09,0.303,2.45,0.12,5.46,9.58,7.61,7.01,8.33
TCTCGGAGGACACGAAAGGTCAGTGCTCGACATC,2.42,3.37,3.24,2.99,-0.000616,2.99,0.746,2.29,2.43,2.19
TAGCCTAGGTCATAGGGCCAGTATAGTACGCATC,4.13,3.13,0.208,2.09,-0.248,3.7,3.32,3.46,1.43,2.75
CCTCGGAGGACAACAGGAGGTCAAAGCTGCCAGA,2.61,4.28,5.15,3.51,0.0871,3.68,1.17,1.56,-0.109,0.958
CGAACTAGGTCAAAGGATAGTGAAAGGCGACGTA,3.37,2.22,-0.4,1.58,-0.272,4.93,8.97,7.71,6.95,8.35
CGTCCAAGGTCATAGGAGGTCATTGAAGACAGAT,7.83,7.82,7.86,6.99,1.61,5.94,5.65,5.98,2.75,4.71
CAGACTAGGTCAAAGGTCAAAGTCGAGCCAACCA,8.06,6.96,4.82,7.09,2.54,7.49,13.9,10.9,13.4,13.3

# Reference: the supplement of paper PMC6555819
